# Reference: PubChem BioAssay (Tox21)
# “And” between values parts separate entries of the source, which are not always exact repeats. Identical values can stand only once. Inconclusive results are not listed. Unmarked numbers belong to inactive results. The source made the active and inactive calls. The call rests on the fitted dose curve.
# Molecular target: 5-hydroxytryptamine receptor 2A (Homo sapiens) (UniProt P28223)
# Experiment: 5-hydroxytryptamine receptor 2A (HTR2A) small molecule agonists, cell-based qHTS assay (AID 1963587); further: nearly all actives have a fitted effect of over 30% in size
# Settings: HTR2A-CHO cells, calcium flux fluorescence, agonist mode; series mostly up to 76.8 µM; activation: at the top concentration
# From the text: National Center for Advancing Translational Sciences [NCATS]
# Division of Preclinical Innovation [DPI]
# U.S. Environmental Protection Agency [EPA]
# National Institutes of Environmental Health Sciences [NIEHS]
# National Toxicology Program [NTP]
# U.S. Food and Drug Administration [FDA]
# The HTR2A receptor is a subtype of the 5-HT2 receptor that belongs to the serotonin receptor family and is a G protein-coupled receptor (GPCR). The HTR2A-CHO cell line stably expressing human 5-hydroxytryptamine receptor 2A (HTR2A) can be used for screening agonists of interactions between 5-HT2 and its ligands. The HTR2A-CHO calcium flux assay is a homogeneous fluorescence-based assay for detecting the intracellular calcium level using FDSS kinetic plate reader system.
# HTR2A-CHO cells were dispensed at 2000 cells/3uL/well in 1536-well black-clear bottom plates using a Multidrop Dispenser. After the assay plates were incubated at a 37 C/5% CO2 incubator for 18 h, 3 uL of Dye Loading Buffer was transferred to the assay plate by a Flying Reagent Dispenser. The assay plates were incubated at 37 C for 1h. For agonist mode, 23 nL of compounds dissolved in DMSO, positive controls or DMSO only was transferred to the assay plate by a pin tool. The fluorescence intensity in the plates was measured using FDSS 7000EX kinetic plate reader for 2 min at 1 sec intervals.
# On the % scale 0 is the no-effect control and ±100 the full control effect; potency means the concentration at half of the fitted maximal effect.
# Chain of 5-hydroxytryptamine receptor 2A (Homo sapiens) (P28223 whole entry, looked up): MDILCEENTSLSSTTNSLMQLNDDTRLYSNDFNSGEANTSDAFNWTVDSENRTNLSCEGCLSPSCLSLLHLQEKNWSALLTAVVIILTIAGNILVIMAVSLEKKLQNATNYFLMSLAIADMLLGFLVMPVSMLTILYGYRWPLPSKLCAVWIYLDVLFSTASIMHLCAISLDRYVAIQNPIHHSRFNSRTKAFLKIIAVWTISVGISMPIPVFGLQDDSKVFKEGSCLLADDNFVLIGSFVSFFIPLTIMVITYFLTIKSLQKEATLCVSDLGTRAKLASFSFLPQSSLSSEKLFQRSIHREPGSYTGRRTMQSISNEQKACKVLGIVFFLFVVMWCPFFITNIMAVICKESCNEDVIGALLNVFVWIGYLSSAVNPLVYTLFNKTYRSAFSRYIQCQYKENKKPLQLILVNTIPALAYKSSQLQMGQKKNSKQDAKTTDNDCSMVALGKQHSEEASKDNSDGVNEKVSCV
Structure (SMILES),activation,Potency
CC(=O)OCC1=C(C(=O)O)N2C(=O)[C@@H](NC(=O)Cc3cccs3)[C@H]2SC1,4.02% [at 35.6 µM],
c1ccc2cc3c4ccccc4c4ccccc4c3cc2c1,2.76%,
CC(C)(c1cc(Br)c(OCC(Br)CBr)c(Br)c1)c1cc(Br)c(OCC(Br)CBr)c(Br)c1 (stereo not given),1.57% [at 35.6 µM],
CS(=O)(=O)O,-0.728%,
Cc1ccccc1C(=O)N1CC/C(=N\OS(=O)(=O)O)c2ccc(Cl)cc21,-1.85% [at 35.6 µM],
CC[C@]12CCCN3CCc4c(n(c5ccccc45)[C@@](O)(C(=O)OC)C1)[C@@H]32,14.3%,
NCCO,,inactive
FC(F)(F)c1cccc(Cl)c1,2.66%,
O=C1Nc2ccccc2C1=O,6.94%,
Cc1ccc(N=Nc2c(O)ccc3ccccc23)c(C)c1,-0.98% [at 35.6 µM],
COc1cc(C(=O)NCc2ccc(OCCN(C)C)cc2)cc(OC)c1OC,-9.95% [at 35.6 µM],
COC(OC)OC,2.42%,
CN(C)CCOC(c1ccc(Cl)cc1)c1ccccn1 (stereo not given),-10.6% [at 35.6 µM],
Cc1ccc(S(=O)(=O)NC(=O)NC2CCCC2)cc1,6.43% [at 35.6 µM],
Cc1cccc(C)c1NC(=O)CN1CCCCCC1,2.12% [at 35.6 µM],
C/C=C/C(=O)CCCC,2.33%,
CC[C@H](c1ccc(O)cc1)[C@@H](CC)c1ccc(O)cc1,12.1%,
COc1cccc(Br)c1,-2.98%,
Nc1ccccc1N,,50.1 µM (active) and 30.9 µM (active)
C=C[Si](OC(=C)C)(OC(=C)C)OC(=C)C,-1.86%,

Structure (SMILES),activation,Potency
CC(C)C(=O)c1ccccc1,-5.31%,
CCCc1ccc(N)cc1,-6.02%,
Cc1ccc(C(=O)C(=O)O)cc1C,-1.58% [at 35.6 µM],
O=C(c1ccccc1)c1ccccc1O,,inactive
CC(C)OC(=O)C(O)(CC(=O)O)CC(=O)O,-1.14%,
CC(=O)N1C[C@H](O)C[C@H]1C(=O)O,-9.84% [at 35.6 µM],
CC(C)(C)NCCO,-2.88%,
CCCO[Si](OCCC)(OCCC)OCCC,4.02%,
C1=CCC2CC=CC2C1 (stereo not given),1.22%,
CC(C)C1CCC(O)CC1 (stereo not given),1.05%,
C[C@@H]1CCC[C@H](C)N1,3.77% [at 35.6 µM],
O=S(=O)(O)c1cccc2c(S(=O)(=O)O)cccc12,3.99%,
O=S(=O)(O)c1cccc(S(=O)(=O)O)c1,-0.239%,
CCC(OCCCOC)OC(C)=O (stereo not given),3.34%,
C=CCCC=C,-3.07%,
CO[C@@]1(NC(=O)C(C(=O)O)c2ccc(O)cc2)C(=O)N2C(C(=O)O)=C(CSc3nnnn3C)CO[C@@H]21 (stereo not given in full),-2.13% [at 35.6 µM],
O=S(=O)(O)c1ccc2cc(O)c(S(=O)(=O)O)cc2c1,0.0845%,
CC1(C)[C@H]2CC[C@](C)(C2)[C@H]1O,-0.237%,
CCCCCCCCSCCO,4.07%,
Cc1cc(C)c(S(=O)(=O)O)cc1N=Nc1cc(S(=O)(=O)O)c2ccccc2c1O,2.63%,
